# Reference: PubChem BioAssay (Tox21)
# Results filed as inconclusive are left out. Unmarked numbers belong to inactive results. The call rests on the fitted dose curve; in most records, active means well fitted curve in the direction sought with a large enough effect in the repeat runs; inconclusive means weak or mixed curves; inactive means no such curve, though single readings can be large; an effect the other way counts as inactive or inconclusive.
# Test: qHTS RealTime-Glo MT Cell Viability Assay in HepG2 cells - 0 hour (AID 1224889); further: nearly all actives have a fitted effect of over 50% in size
# Settings: RealTime-Glo luminescence; series mostly up to 76.8 µM; activity change, negative = cytotoxicity: at the top concentration
# Procedure, shortened: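 Luminescence read-out: viable HepG2 cells reduce a prosubstrate to a NanoLuc substrate, giving a signal proportional to live cell number. Reads taken at 0, 8, 16, 24, 32 and 40 h of compound exposure at 37 C.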
# On the % scale 0 is the no-effect control and ±100 the full control effect.
row,Structure (SMILES),"activity change, negative = cytotoxicity"
1,Nc1ccc(/C=C/c2ccc(N)cc2S(=O)(=O)O)c(S(=O)(=O)O)c1,2.99% [at 0.29 µM]
2,CC(C)C(=O)c1ccccc1,-0.128%
3,C=CC(C)(O)CC/C=C(\C)CC (centres undefined),0.32%
4,C=C(C)C(=O)OC,-1.98%
5,O=S1(=O)CCCC1,-3.82%
6,CO/N=C(/C(=O)N[C@@H]1C(=O)N2C(C(=O)O)=C(Cn3nnc(C)n3)CS[C@H]12)c1csc(N)n1,-4.49% [at 35.3 µM]
7,NC(=O)NC(=O)Cc1ccccc1,6.76% [at 35.3 µM]
8,C=C(C)[C@@H]1CC[C@@H](C)C[C@@H]1O,5.71%
9,OC[C@@H](O)[C@H](O)[C@@H](O)[C@@H](O)CO,4.56%
10,CCC(C)(CCC(C)C)C(=O)[O-].CCC(C)(CCC(C)C)C(=O)[O-].[Zn+2] (centres undefined),8.26%
11,O=C(COCCOCCOCC(=O)Nc1c(I)cc(I)c(C(=O)O)c1I)Nc1c(I)cc(I)c(C(=O)O)c1I,0.225% [at 35.3 µM]
12,CN=C(NC#N)NCCSCc1csc(N=C(N)N)n1,0.42% [at 35.3 µM]
13,C=C[Si](C)(C)O[Si](C)(C)C=C,-1.88%
14,NC(=O)C1(N2CCCCC2)CCN(CCCC(=O)c2ccc(F)cc2)CC1,-2.06% [at 35.3 µM]
15,O=S(=O)(O)CCO,2.8%
16,CCN(CC)C(=O)C1CN2CCc3cc(OC)c(OC)cc3C2CC1OC(C)=O (centres undefined),4.35% [at 35.3 µM]
17,CC(=O)OC(C)(C)Cc1ccccc1,2.01%
18,O=c1[nH]c(=O)c2[nH]c(=O)[nH]c2[nH]1,-4.02% [at 6.97 µM]
19,N#CCCOCCOCCC#N,-0.681%

row,Structure (SMILES),"activity change, negative = cytotoxicity"
1,Cc1cccc(C(=O)O)c1[N+](=O)[O-],0.0095%
2,C=CCOc1c(Br)cc(C(C)(C)c2cc(Br)c(OCC=C)c(Br)c2)cc1Br,1.85% [at 35.3 µM]
3,CCCCCCCCOC(C)=O,5.83%
4,CCC1Nc2cc(Cl)c(S(N)(=O)=O)cc2S(=O)(=O)N1 (centres undefined),-0.959% [at 35.3 µM]
5,C=CCOCC(CO)(COCC=C)COCC=C,-1.48% [at 35.3 µM]
6,C=CCOCC(O)CCl (centres undefined),3.63%
7,O=C1OC(=O)c2cc(Oc3ccc4c(c3)C(=O)OC4=O)ccc21,-9.87%
8,Cc1cc(O)c2c(c1)C(=O)c1cccc(O)c1C2=O,16.3% [at 35.3 µM]
9,CO[Si](CCCS)(OC)OC,6.71%
10,CCCCC(CC)COC(=O)c1ccccc1 (centres undefined),2.83%
11,CC(C)SCc1ccco1,5.54% [at 35.3 µM]
12,CCNC(=O)NCCCOc1cccc(CN2CCCCC2)c1,-5.31% [at 35.3 µM]
13,CCOC(=O)CC#N,2.25%
14,CCC(=O)c1ccc(O)cc1,3% [at 35.3 µM]
15,CCCCCC1CCCC(=O)O1 (centres undefined),10.7%
16,Cc1cc(C)cc([N+](=O)[O-])c1,5.35%
17,CCC(C)N (centres undefined),-1.66%
18,CC(C)c1ccccc1O,6.8%

# Test: A CellTox Green Cytotoxicity Assay to monitor cytotoxicity in HepG2 cells - 8 hour (AID 1224890); further: nearly all actives have a fitted effect of over 45% in size
# Settings: CellTox Green fluorescence; series mostly up to 76.8 µM; cytotoxicity increase: at the top concentration
# Procedure, shortened: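 Fluorescent DNA-binding dye, 600 HepG2 cells/well, 5 h preincubation then compound in DMSO; same plates read at 0–40 h, 37 C.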
row,Structure (SMILES),cytotoxicity increase
1,Nc1ccc(/C=C/c2ccc(N)cc2S(=O)(=O)O)c(S(=O)(=O)O)c1,-4.57% [at 0.29 µM]
2,CC(C)C(=O)c1ccccc1,-1.92%
3,C=CC(C)(O)CC/C=C(\C)CC (centres undefined),-1.4%
4,C=C(C)C(=O)OC,2.68%
5,O=S1(=O)CCCC1,0.665%
6,CO/N=C(/C(=O)N[C@@H]1C(=O)N2C(C(=O)O)=C(Cn3nnc(C)n3)CS[C@H]12)c1csc(N)n1,-8.05% [at 35.3 µM]
7,NC(=O)NC(=O)Cc1ccccc1,0.824% [at 35.3 µM]
8,C=C(C)[C@@H]1CC[C@@H](C)C[C@@H]1O,6%
9,OC[C@@H](O)[C@H](O)[C@@H](O)[C@@H](O)CO,11.4%
10,CCC(C)(CCC(C)C)C(=O)[O-].CCC(C)(CCC(C)C)C(=O)[O-].[Zn+2] (centres undefined),-0.228%
11,O=C(COCCOCCOCC(=O)Nc1c(I)cc(I)c(C(=O)O)c1I)Nc1c(I)cc(I)c(C(=O)O)c1I,-2.81% [at 35.3 µM]
12,CN=C(NC#N)NCCSCc1csc(N=C(N)N)n1,-13% [at 35.3 µM]
13,C=C[Si](C)(C)O[Si](C)(C)C=C,-8.91%
14,NC(=O)C1(N2CCCCC2)CCN(CCCC(=O)c2ccc(F)cc2)CC1,-10% [at 35.3 µM]
15,O=S(=O)(O)CCO,-5.9%
16,CCN(CC)C(=O)C1CN2CCc3cc(OC)c(OC)cc3C2CC1OC(C)=O (centres undefined),4.17% [at 35.3 µM]
17,CC(=O)OC(C)(C)Cc1ccccc1,-3.09%
18,O=c1[nH]c(=O)c2[nH]c(=O)[nH]c2[nH]1,1.39% [at 6.97 µM]
19,N#CCCOCCOCCC#N,-2.03%

row,Structure (SMILES),cytotoxicity increase
1,Cc1cccc(C(=O)O)c1[N+](=O)[O-],0.0186%
2,C=CCOc1c(Br)cc(C(C)(C)c2cc(Br)c(OCC=C)c(Br)c2)cc1Br,-2.63% [at 35.3 µM]
3,CCCCCCCCOC(C)=O,-0.679%
4,CCC1Nc2cc(Cl)c(S(N)(=O)=O)cc2S(=O)(=O)N1 (centres undefined),-4.83% [at 35.3 µM]
5,C=CCOCC(CO)(COCC=C)COCC=C,-1.4% [at 35.3 µM]
6,C=CCOCC(O)CCl (centres undefined),0.0506%
7,O=C1OC(=O)c2cc(Oc3ccc4c(c3)C(=O)OC4=O)ccc21,-5.29%
8,Cc1cc(O)c2c(c1)C(=O)c1cccc(O)c1C2=O,2.41% [at 35.3 µM]
9,CO[Si](CCCS)(OC)OC,2.07%
10,CCCCC(CC)COC(=O)c1ccccc1 (centres undefined),-1.13%
11,CC(C)SCc1ccco1,-3.96% [at 35.3 µM]
12,CCNC(=O)NCCCOc1cccc(CN2CCCCC2)c1,2.61% [at 35.3 µM]
13,CCOC(=O)CC#N,-2.21%
14,CCC(=O)c1ccc(O)cc1,-10.5% [at 35.3 µM]
15,CCCCCC1CCCC(=O)O1 (centres undefined),8.62%
16,Cc1cc(C)cc([N+](=O)[O-])c1,-23.9%
17,CCC(C)N (centres undefined),-13.2%
18,CC(C)c1ccccc1O,14.3%
